Data on 7 molecules can be found in PubChem BioAssay.

Assay [1] in a line: optical density shifts of acrAB sulA E. coli – strain DRC41, OD650, 48 h, E. coli filamentation inducer project, primary screen (AID 1152).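 Also: E. coli MC1000 strain DRC41 lacking acrAB efflux pump and sulA.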 The conditions noted are these: higher = more signal, called active from +8 up or from −8 down.
A short description of assay [2]: probe aLefty1 binding on compound microarray – biochemical, small-molecule microarray, 635/667 nm fluorescence, primary screen (AID 1153).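 Also: score merges spot fluorescence with signal-to-noise ratio from the scanned slide images.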 The conditions noted are these: higher = more signal.
Assay [3] is described as follows: plasmodial surface anion channel blockers, osmotic lysis – cell-based, P. falciparum Indochina, OD700, 1 h, primary screen (AID 1154). The conditions noted are these: P. falciparum Indochina infected RBC osmotic lysis, higher = more signal, called active from +8 up or from −8 down.
Assay [4] is described as follows: plasmodial surface anion channel blockers, osmotic lysis – cell-based, P. falciparum Indochina, OD700, 2 h, primary screen (AID 1155).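 Also: lysis reports solute entry through the parasite surface anion channel PSAC.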 As to conditions: P. falciparum Indochina infected erythrocytes, higher = more signal, called active from +8 up or from −8 down.
Assay [5] in a line: changes in parasitized red cell lysis, either direction – P. falciparum Indochina, OD700, 3 h, PSAC antagonist project, primary screen (AID 1156). As to conditions: P. falciparum-infected erythrocytes, osmotic lysis, higher = more signal, called active from +8 up or from −8 down.
Assay [6] is described as follows: plasmodial surface anion channel blockers, osmotic lysis – cell-based, P. falciparum Indochina, OD700, 18 h, primary screen (AID 1157). As to conditions: P. falciparum Indochina infected erythrocytes, osmotic lysis OD700, 18 h; higher = more signal, called active from +8 up or from −8 down.
The nature of assay [7]: S6 kinase pathway phospho-S6 level changes – cell-based, A549, cytoblot, luminescence, serum-stimulated, primary screen (AID 1158).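 Also: serum-stimulated A549 lung adenocarcinoma cells; signal is phosphorylated S6 detected by cytoblot immunostaining with HRP secondary.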 As to conditions: 5 h, higher = more signal.
The target of assay [8] is NADPH oxidase 2 (Homo sapiens) (UniProt P04839). Description: compounds shifting NOX2 Amplex Red fluorescence – cell-based, HEK293-NOX2, PMA-stimulated, NOX inhibitor project, primary screen (AID 1159). Also: test concentration not given here. The conditions noted are these: 45 min, higher = more signal, called active from +8 up or from −8 down.
For assay [9], the target named is NADPH oxidase 4 (Homo sapiens) (UniProt Q9NPH5). Nature of the assay: compounds shifting NOX4 Amplex Red fluorescence – cell-based, HEK293-NOX4, tetracycline-induced, NOX inhibitor project, primary screen (AID 1160). The conditions noted are these: HEK293-NOX4, Amplex Red H2O2 fluorescence, 45 min; higher = more signal, called active from +8 up or from −8 down.
Assay [10] deals with NADPH oxidase 5 (Homo sapiens) (UniProt Q96PH1). Description: compounds shifting NOX5 Amplex Red fluorescence – cell-based, HEK293-NOX5, NOX inhibitor project, primary screen (AID 1161). As to conditions: HEK293-NOX5, ionomycin, 45 min, higher = more signal.
Assay [11] is described as follows: compound effects on lung adenocarcinoma cell viability – A549, calcein-AM fluorescence, 48 h, basal, profiling panel (AID 1162). Also: test concentration not given here. The conditions noted are these: higher = more signal.
Assay [12] can be described thus: compound effects on differentiated 3T3-L1 adipocyte viability – cell-based, 3T3-L1 adipocytes, calcein-AM fluorescence, 48 h, basal, profiling panel (AID 1163). Also: test concentration not given here. As to conditions: 3T3-L1 adipocytes viability, higher = more signal.
Assay [13] in a line: compound effects on hepatocellular carcinoma cell viability – HepG2, calcein-AM fluorescence, 48 h, basal, profiling panel (AID 1164). Also: test concentration not given here. As to conditions: higher = more signal.
A short description of assay [14]: compound effects on multiple myeloma cell viability – MM1S, calcein-AM fluorescence, 48 h, basal, profiling panel (AID 1165). Also: test concentration not given here. The conditions noted are these: higher = more signal.
The nature of assay [15]: calcein-AM signal in unstimulated myeloma cells – cell-based, calcein-AM fluorescence, 48 h, PK04 Diversity Set, profiling panel (AID 1166).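 Also: cells grown under basal conditions without added stimulus; test concentration not given here.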 The conditions noted are these: RPMI8226 myeloma viability, higher = more signal.
Assay [16] can be described thus: JC-1 mitochondrial signal, unstimulated HepG2 cells – cell-based, JC-1 fluorescence, 24 h, 100 nL compound, profiling panel (AID 1167). Also: test concentration not given here. The conditions noted are these: HepG2 mitochondrial potential, higher = more signal.
Assay [17] in a line: JC-1 mitochondrial signal, unstimulated adipocytes – cell-based, JC-1 fluorescence, 3T3-L1 adipocytes, 24 h, 100 nL compound, profiling panel (AID 1168). Also: test concentration not given here. As to conditions: JC-1 mitochondrial fluorescence, higher = more signal, called active from +8 up or from −8 down.
Assay [18] can be described thus: JC-1 mitochondrial signal, unstimulated myeloma cells – cell-based, JC-1 fluorescence, RPMI8226, 24 h, 100 nL compound, profiling panel (AID 1169). Also: test concentration not given here. As to conditions: JC-1 mitochondrial potential fluorescence, higher = more signal.
Assay [19] can be described thus: JC-1 mitochondrial signal, unstimulated MM1S myeloma – cell-based, JC-1 fluorescence, 24 h, 100 nL compound, profiling panel (AID 1170). Also: test concentration not given here. The conditions noted are these: MM1S mitochondrial potential, higher = more signal.
The nature of assay [20]: resazurin metabolic signal in A549 cells – cell-based, resazurin fluorescence, 24 h, PK04 Diversity Set, profiling panel (AID 1171). Also: test concentration not given here. As to conditions: A549 viability, higher = more signal, called active from +8 up or from −8 down. (The colour change of resazurin is a common sign of viable cells or microbes.)

The structures appear in SMILES notation. Activity calls are given as the source filed them.

Sequence of NADPH oxidase 4 (Homo sapiens) (Q9NPH5 whole entry, looked up): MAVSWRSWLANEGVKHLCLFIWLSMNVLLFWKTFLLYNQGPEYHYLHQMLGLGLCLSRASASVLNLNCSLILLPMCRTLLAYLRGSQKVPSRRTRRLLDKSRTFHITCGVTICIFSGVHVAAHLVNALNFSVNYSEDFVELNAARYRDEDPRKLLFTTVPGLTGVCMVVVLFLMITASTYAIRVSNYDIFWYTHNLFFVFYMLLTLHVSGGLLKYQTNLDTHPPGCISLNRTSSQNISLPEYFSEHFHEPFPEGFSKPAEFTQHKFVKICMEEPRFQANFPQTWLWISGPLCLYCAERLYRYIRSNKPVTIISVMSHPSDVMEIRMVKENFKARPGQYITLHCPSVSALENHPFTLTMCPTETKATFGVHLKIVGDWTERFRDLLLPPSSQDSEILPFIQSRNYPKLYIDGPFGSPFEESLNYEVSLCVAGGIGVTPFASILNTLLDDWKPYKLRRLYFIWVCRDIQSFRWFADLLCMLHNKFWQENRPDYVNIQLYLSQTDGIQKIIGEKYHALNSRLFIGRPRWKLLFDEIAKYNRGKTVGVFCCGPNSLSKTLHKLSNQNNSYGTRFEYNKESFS
Sequence of NADPH oxidase 5 (Homo sapiens) (Q96PH1 whole entry, looked up): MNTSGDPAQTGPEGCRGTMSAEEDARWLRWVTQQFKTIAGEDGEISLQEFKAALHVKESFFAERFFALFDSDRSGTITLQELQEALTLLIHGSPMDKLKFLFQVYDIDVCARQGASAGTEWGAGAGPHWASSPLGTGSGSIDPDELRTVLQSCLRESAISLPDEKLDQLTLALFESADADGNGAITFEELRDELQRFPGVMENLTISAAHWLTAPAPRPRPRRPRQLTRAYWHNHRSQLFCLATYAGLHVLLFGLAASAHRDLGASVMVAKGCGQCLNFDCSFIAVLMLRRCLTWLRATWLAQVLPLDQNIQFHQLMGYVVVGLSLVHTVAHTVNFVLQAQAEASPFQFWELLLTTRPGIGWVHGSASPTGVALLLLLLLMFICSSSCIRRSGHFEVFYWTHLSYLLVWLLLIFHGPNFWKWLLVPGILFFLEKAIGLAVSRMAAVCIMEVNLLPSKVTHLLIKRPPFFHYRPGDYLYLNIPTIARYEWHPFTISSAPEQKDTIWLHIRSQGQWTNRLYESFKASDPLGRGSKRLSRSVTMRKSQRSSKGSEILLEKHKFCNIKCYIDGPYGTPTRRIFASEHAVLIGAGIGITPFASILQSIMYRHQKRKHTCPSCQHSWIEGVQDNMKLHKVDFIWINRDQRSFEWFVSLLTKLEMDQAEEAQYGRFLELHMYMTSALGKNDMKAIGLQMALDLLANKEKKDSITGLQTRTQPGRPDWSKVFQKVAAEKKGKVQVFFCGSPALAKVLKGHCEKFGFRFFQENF
Sequence of NADPH oxidase 2 (Homo sapiens) (P04839 whole entry, looked up): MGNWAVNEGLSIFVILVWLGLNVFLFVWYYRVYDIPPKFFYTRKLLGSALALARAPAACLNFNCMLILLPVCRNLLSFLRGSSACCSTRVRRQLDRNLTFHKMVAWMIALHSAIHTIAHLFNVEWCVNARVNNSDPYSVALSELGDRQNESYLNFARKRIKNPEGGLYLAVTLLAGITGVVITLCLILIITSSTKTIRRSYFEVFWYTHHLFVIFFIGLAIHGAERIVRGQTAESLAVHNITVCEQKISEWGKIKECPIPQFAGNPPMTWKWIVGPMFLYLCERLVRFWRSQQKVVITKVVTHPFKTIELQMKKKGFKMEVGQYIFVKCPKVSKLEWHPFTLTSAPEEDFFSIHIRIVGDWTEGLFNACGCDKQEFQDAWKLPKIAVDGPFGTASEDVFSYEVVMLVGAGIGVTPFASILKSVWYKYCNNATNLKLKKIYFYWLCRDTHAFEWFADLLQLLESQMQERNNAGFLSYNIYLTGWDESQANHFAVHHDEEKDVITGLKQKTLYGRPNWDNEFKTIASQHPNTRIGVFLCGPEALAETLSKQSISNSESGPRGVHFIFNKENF

Take `CO[C@H]1COC(=O)[C@@H](C)COC(=O)[C@H](COCc2ccccc2)NC(=O)CC=C[C@H]1C`: the z-score in [1] was -1.17 (inactive); in [3] it was -0.262 (inactive); in assay [4], 0.149 (inactive); in assay [5], -0.0011 (inactive); in [6], 0.156 (inactive); in [7], 0.503. In addition, the z-score in assay [8] is -1.95 (inactive); in [9], 0.126 (inactive); in assay [10] it was 0.284; in [11], 0.362; in [12], 0.293; in [13], 0.298. Further, the z-score is 0.555 in assay [14]; 0.34 in assay [15]; 1.36 in assay [16]; -0.213 (inactive) in assay [17]; 0.529 in assay [18]; 2.5 in assay [19]. Further, in [20], the z-score was 0.266 (inactive). This molecule gave a composite z-score in [2] of -0.0654.

As to `C[C@H](ON=C1[C@H]2CCn3c(=O)n(-c4ccccc4)c(=O)n3[C@H]2[C@H](O)[C@@H]2O[C@H]12)c1cn([C@H](CO)Cc2ccccc2)nn1`, the z-score is 0.699 (inactive) in assay [1]; 0.463 (inactive) in [3]; -0.426 (inactive) in assay [4]; -0.089 (inactive) in [5]; -0.0498 (inactive) in assay [6]; -0.52 in [7]. Further, the z-score in assay [8] was -0.094 (inactive); in assay [9], 0.535 (inactive); in [10] it was 0.346; in assay [11], -0.142; in [12], -0.443; in assay [13], 0.115. Moreover, the z-score in [14] is -0.403; in assay [15], -0.533; in [16], -0.633; in assay [17], -1 (inactive); in [18], -0.243; in [19], 0.155. Besides, in assay [20], the z-score was -0.16 (inactive). In [2], the composite z-score turned out to be 0.0502.

As for `CO[C@@H]1COC(=O)CC=C[C@@H](C)[C@H](OC)COC(=O)[C@@H](C)COC(=O)CC=C[C@H]1C`, the z-score in assay [1] was 0.604 (inactive); in [3] it was -0.52 (inactive); in assay [4] it was 0.409 (inactive); in [5] it was -0.28 (inactive); in assay [6], 0.377 (inactive); in [7], -0.0303. Further, the z-score in assay [8] was -0.387 (inactive); in assay [9], 0.195 (inactive); in assay [10], 0.479; in assay [11] it was 0.865; in assay [12], -0.159; in assay [13], 1.48. Moreover, the z-score is 0.397 in assay [14]; -0.802 in [15]; 1.11 in [16]; -0.661 (inactive) in [17]; 0.338 in assay [18]; 0.253 in assay [19]. In addition, in assay [20], the z-score was 0.134 (inactive). For the same molecule, in assay [2], the composite z-score was -0.145.

With `O=C(NN=C1C[C@@H](O)[C@@H](O)[C@@H]2[C@@H]3C(=O)N(C4CCCCC4)C(=O)[C@@H]3CC[C@@H]12)OCc1ccccc1`, the z-score in assay [1] was 0.536 (inactive); in [3], 4.15 (inactive); in assay [4], 0.586 (inactive); in assay [5], 0.228 (inactive); in assay [6], 0.229 (inactive); in assay [7], -0.146. The z-score in assay [8] is -0.457 (inactive); in [9], -0.223 (inactive); in assay [10], 0.118; in assay [11], 0.225; in assay [12], 0.487; in assay [13] it was 0.621. For the same molecule, the z-score in assay [14] was 0.495; in assay [15] it was -0.697; in assay [16], -0.502; in [17] it was -0.247 (inactive); in assay [18] it was -0.369; in assay [19], -0.309. Also, in assay [20], the z-score was -0.24 (inactive). This molecule registered a composite z-score in assay [2] of -0.407.

Turning to `CC(C)(C)N1C(=O)[C@H]2[C@H]3[C@H](O)[C@H](O)CC(=NO[C@@H]4O[C@H](CO)[C@@H](O)[C@H](O)[C@H]4O)[C@H]3CC[C@H]2C1=O`, the z-score is -1.73 (inactive) in assay [1]; 5.45 (inactive) in assay [3]; 1.46 (inactive) in assay [4]; 1.01 (inactive) in assay [5]; 1.24 (inactive) in [6]; -0.527 in assay [7]. Moreover, the z-score in assay [8] was 0.192 (inactive); in [9], -0.912 (inactive); in assay [10] it was -3.69; in [11], -2.09; in assay [12] it was 1.08; in assay [13], -2.16. Moreover, the z-score in assay [14] was -2.93; in assay [15], -3.96; in [16], -1.68; in assay [17] it was -1.81 (inactive); in [18], -0.344; in assay [19] it was -0.447. Further, the z-score in [20] is -0.817 (inactive). Moreover, in [2], the composite z-score was -0.193.

On to `COc1ccc(COC(=O)NN=C2C[C@@H](O)[C@@H](O)[C@@H]3[C@@H]4C(=O)N(c5cccc(Oc6ccccc6)c5)C(=O)[C@@H]4CC[C@@H]23)cc1`, for which the z-score in assay [1] was -0.367 (inactive); in assay [3], 4.54 (inactive); in assay [4], 1.2 (inactive); in assay [5] it was 1.28 (inactive); in assay [6], 0.181 (inactive); in [7] it was -0.313. The z-score in assay [8] is 1.32 (inactive); in assay [9] it was 0.56 (inactive); in assay [10], 1.02; in assay [11], 0.226; in assay [12], -0.518; in assay [13] it was -0.826. Besides, the z-score in assay [14] was 0.754; in assay [15], 0.196; in [16] it was -0.767; in [17], -0.0215 (inactive); in assay [18], 0.587; in assay [19], -0.442. Besides, the z-score in [20] was 0.166 (inactive). Besides, the composite z-score in assay [2] came to 0.347.

In the case of `Cc1cc2c(nc1C)CCCCN2CC(C)ON=C[C@@H](C)[C@H](OCc1ccccc1)C(C)C` (stereo not given in full), the z-score was -0.0958 (inactive) in assay [1]; 1.34 (inactive) in assay [3]; 0.147 (inactive) in assay [4]; 0.472 (inactive) in assay [5]; 0.171 (inactive) in assay [6]; -0.732 in assay [7]. Also, the z-score was -0.892 (inactive) in assay [8]; -0.45 (inactive) in [9]; -3.3 in assay [10]; -0.672 in assay [11]; -0.44 in [12]; -1.27 in assay [13]. Moreover, the z-score in assay [14] was -2.94; in assay [15] it was -3.77; in [16] it was -1.91; in assay [17] it was -1.4 (inactive); in assay [18], -0.262; in assay [19] it was 0.034. In addition, the z-score in [20] is 4.05 (inactive). This molecule gave a composite z-score in assay [2] of -0.8.
